108 sequences from PubChem BioAssay AID1508600 (Functional Genomics Laboratory (NCATS/FGL), 2020) can be followed below.

In all, about 53,000 sequences went through this assay and about 3,700 (7%) were called active.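 The calls were made as follows: active = gene knockdowns whose robust z-score for IL-1 alpha signal is at least 2 or at most -2, so actives lie on both sides; inactive = the rest.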 Shown is part of a subset that was picked to be rich in actives.

The nature of this test: Components of the Cytosolic LPS Sensing Pathway: Gene Identification via Genome-wide siRNA Screen.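 Also: robust z of the log signal after scaling to non-targeting control siRNA wells of the plate.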 Particulars: RAW264.7 macrophages, IL-1a HTRF, actives lie on both sides, screened at 100 nM (by protocol), cells primed 5 h with Pam3CSK4 first. The procedure, abridged: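 Using IL-1a HTRF as read-out, the screen measured release from RAW264.7 cells after 48h siRNA knockdown (100 nM), 5 h Pam3CSK4 priming and 24 h cytosolic LipidA. Values were expressed relative to negative-control wells as robust z-scores.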
For CCUUGUACACGGAUUGAAUTT against Itga6, the z-score was -0.192 (inactive).
As for CCUAUCUCUUAGCAAAGAUTT against 2010003K11Rik, the figure is 2.87 (active); as for GGUGUGUUCAGGAGUUGAUTT against Col12a1, 0.505 (inactive).
As for CCUAAGGAAGAUAAACCGGTT against Sh2d7, the figure is -2.43 (active); as for GGUCAAUUCUUUGUGAUGATT against Usf1, -0.609 (inactive).
On to GGCCAUAAAACAUAAGCUATT against Tmem17, for which the z-score was 0.163 (inactive).
As to GGUGUUGGCUCACAACCAATT against Fam234b, the z-score was -1.67 (inactive).
Regarding CGUGAGGUUAUGAUGUAUUTT against Gm5444, the z-score is -1.3 (inactive).
Under CCGGAAACUUCCUACGUGUTT against Cbln1 stands -0.424 (inactive); under GCUAGAGUCCAUAAACAAUTT against Olfr1148, -0.0654 (inactive); under GCCAGAACCGCAUAUUCUUTT against Cks2, -0.481 (inactive).
For the sequence GGAGUUCGACAUUAGCGGATT against Ehf, the z-score is 0.0965 (inactive).
Turning to CCAUGUGACAAAGCCUACCTT against Fam131b, the z-score is 0.845 (inactive).
For GCAGCUAAAACAAGUUUGATT against Sntg2, the z-score was -0.565 (inactive).
For the sequence GGUCAAUUGUCCAUAUGACTT against Tox3, the z-score is -2.24 (active).
For GGUAAGAAAACUGACCUUATT against Abra, the z-score was -0.787 (inactive).
For the sequence GGACCUGGUCACCAUCUUGTT against Tram2, the z-score was -0.3 (inactive).
As for GCCAUACCCUGAAUUACCATT against Ndnf, the figure is -2.01 (active).
As for GGAUCUGAAGACAUGGAGATT against H2-M1, the figure is 0.659 (inactive); as for GGAAAAAGCCUAACUAUGATT against Ccnl1, -0.7 (inactive).
Turning to GGUUCCAUCUUCUCAGGACTT against Olfr395, the z-score was 1.01 (inactive).
Under GCGGUAUGAGAAGGUUCCATT against Rap2a stands 3.48 (active).
Under GGAACAAAACAAAUAGCUATT against Vstm2a stands 1.79 (inactive).
As for CGGUCUUUAUACACAUAUATT against Wnt7a, the figure is -0.0297 (inactive); as for GGAGGAAAGAAAAGAUCCATT against Tie1, -0.102 (inactive); as for GGCUCUGUUGAAUGCAACGTT against Slc39a6, -2.15 (active).
On to GCCAUUCUAGAACCUGUAGTT against Zwint, for which the z-score was -1.65 (inactive).
Under GCUUCAAUAACUGCGCAAGTT against Zkscan2 stands 0.547 (inactive); under GGAAAAUUAAUAGCACAAGTT against Acot13, 0.0633 (inactive).
As for GGCUAUUGUGGAGAAGAUCTT against Cblif, the figure is -2.07 (active).
For CCGUAGCGAGACUUACAUCTT against Asic3, the z-score was 1.88 (inactive).
With GGCUUUAAUGUGUCAGUACTT against Slc25a5, the z-score was -0.228 (inactive).
As for GCAUGUAGUAUGGUAACACTT against Akr1b7, the figure is -1.78 (inactive).
Under “GGAGAAGGUCGAAAAGCCUTT against Rybp” stands -2.01 (active).
For GCGAAAUCCUGGGCUACUCTT against Dyrk4, the z-score is -0.32 (inactive).
As for GGUUUUCACUAUUUCAACUTT against Olfr187, the figure is -1.06 (inactive); as for GUUGUGCAAUCAACAAGGUTT against Fam98c, 2.05 (active); as for GGGUUCCAGUUUGUUUCCUTT against Cnbp, -0.901 (inactive).
Under GGAAAUAAAUGGCAGCAUGTT against H2-T3 stands 1.47 (inactive).
As for GCAUUAAAGUAGAAGGUCUTT against Snx31, the figure is 0.812 (inactive).
Turning to GCUUAAGUGUGAUACAGUGTT against Rars2, the z-score was 2.45 (active).
As for GCACUUGUGACUAUAAAGUTT against Celf2, the figure is 0.262 (inactive).
As for GGAAACGAGUUGGAGACAATT against Gtpbp1, the figure is -1.03 (inactive); as for GCUGGAAGAUAGUGCUUUUTT against Itpr1, 5.23 (active).
Under GGGACAGGAACAAACAAGCTT against Polq stands 2 (inactive).
With GGCAACUGGAGAUGUGUGUTT against Lpgat1, the z-score is -0.361 (inactive).
Consider GGCCUUGAUUCAAUUCAACTT against Tgm6, for which the z-score was 0.812 (inactive).
As for GGCUCAAGGCUGAGUUUCATT against En2, the figure is 0.704 (inactive); as for CCACAGAGUUCCUAUACAATT against Pfkl, -2.52 (active).
As for GGAAUGGAUCCUGAUGAUATT against Spcs2, the figure is -0.877 (inactive); as for GGCUACAACCAAAUCUUCATT against Papln, 0.873 (inactive).
As to GGAAACUUGAUUAUUUAGGTT against Vrk2, the z-score is 0.915 (inactive).
Under CCCUCAAAACCUAUGCCUUTT against Ugt1a2 stands 0.715 (inactive); under GGAACUAAAUGUGAAACAUTT against Ift52, -2.07 (active); under GCUGGACAUCGACUUUGGATT against Prnd, -1.54 (inactive).
As for GCCUCAAUUCCUCUACGCUTT against Sytl1, the figure is -1.34 (inactive); as for GGUGCUUCCAGAAUCUUUATT against Epha5, 0.517 (inactive); as for GGAUUUGGAGUAGAUCAAUTT against Tial1, 0.638 (inactive).
Under GCGAGUCUCACAUCAGUGATT against Tshz3 stands 2.68 (active); under CGAGAAACAGAGUAUCAAGTT against Utp23, 0.776 (inactive).
Turning to GCUUUACUAUGUGAGAAAUTT against Ryk, the z-score was -1.89 (inactive).
As for GGUGAUCCUUAUGCUGUUATT against Ehmt2, the figure is 0.305 (inactive); as for CCCUCUGUGGUUAAAGACUTT against Tctex1d2, -2.88 (active).
Take GACCCUUUUCACCAAGACATT against Tecr: the z-score is 0.989 (inactive).
As for GGUCAAUAUUGGCUUAUGUTT against Tmem42, the figure is -1.43 (inactive); as for CGCCUUCAUAAUGUAGUUGTT against Defb37, 0.601 (inactive); as for GCUCAAUUGUGGAGCAGUCTT against Cd5l, -0.247 (inactive).
In the case of GGACUUAAAACAGAAAGCATT against Haus1, the z-score was -2.79 (active).
As for GGGUAGGAAACAAACACAGTT against Cox11, the figure is -0.234 (inactive); as for CGAUGAUCGGCUCAACAAGTT against Rplp2, -0.401 (inactive); as for GGACCAGCUGGACAAAAGATT against Zbtb18, 0.131 (inactive).
As for CGUGUCUGAAGGACUACAATT against 1700052K11Rik, the figure is 0.0454 (inactive); as for GGCCCAAGAUUUCAAUUAGTT against 9130230L23Rik, -0.0833 (inactive); as for “GGGAAGUGGAAACAGUUCUTT against Icam2”, 0.461 (inactive).
As for GGCGUGUAUCUAUACACACTT against Glp1r, the figure is 3.1 (active); as for GCUACAUGAUGUUCAUACUTT against Srpx, 0.38 (inactive); as for GGAACAUUUGAAGUGCAAATT against Ilf2, -0.45 (inactive).
Consider GGCUAUUGCUGACCUCAGATT against Pidd1, for which the z-score is -2.73 (active).
As for GGAGGUUCUACCCUGUUCATT against Actr1a, the z-score was 0.48 (inactive).
For the sequence GGAUUAGUGCAGGAAUCAATT against Rel, the z-score was 0.922 (inactive).
For CGAGAUGUGUGUUAAAGGATT against Utp23, the z-score was 0.934 (inactive).
For the sequence GGACAGCUUCCGAAACUAUTT against Miox, the z-score is 0.349 (inactive).
Under GAAGUCGGUGGACAAGAACTT against Cebpa stands 0.662 (inactive); under GGUAAUGAGGACAUGGAUCTT against Lyrm4, 0.467 (inactive); under GGAGCCAGUGACAAUAAAUTT against Mtag2, -1.1 (inactive).
Take GCCAUGACCAUCUUUCUCUTT against Olfr1413: the z-score was -3.03 (active).
For the sequence AGUGAAGAAAUGUUUGACATT against Raet1b, the z-score was -1.08 (inactive).
Turning to GGAAAGAAACUAAGGAAAATT against Arhgap15, the z-score was 0.628 (inactive).
Under GGUGGAAGCACUCAAUAAGTT against Pik3cb stands -1.24 (inactive); under GGAAACCUGGAAACAGUUUTT against Apol7c, 0.377 (inactive); under CCUAUCAAACUGACUUCAUTT against Castor2, 0.309 (inactive).
As for “CCAUGCUUCCCUUCAACAUTT against Adcy2”, the figure is 2.64 (active); as for GCAUAACUUAAACUGCUCATT against Zfp12, 1.91 (inactive); as for GGAUUUUAGUGAAUUCCAUTT against Asah1, 0.0675 (inactive).
Under CGAGGCUAACAAACUCAUATT against Guca2a stands 0.883 (inactive); under GGGAGCUACGUUCAGAAGUTT against Gckr, 1.63 (inactive).
Consider AAGAGCCAUUAAUCGAGAATT against Cklf, for which the z-score is -0.0691 (inactive).
Under GCGUGAUCAUUGAUGUGGATT against Slc5a7 stands 0.364 (inactive); under CGCUAAUCUUCGAAAACCUTT against Abcc12, -0.998 (inactive); under GGCCGUCACUACUCUGAAATT against Mgst2, -2.29 (active).
Take CCAAACUUACAAAUAUGCGTT against Sgpp1: the z-score is 1.35 (inactive).
Under GGUAUAUUGCCAUAUGUAATT against Olfr731 stands -0.174 (inactive); under GGAGAAGAAGCUGGACCAGTT against Atp5o, 0.348 (inactive).
Consider GGAGUUCCUCAUGAAGAUGTT against Tmem241, for which the z-score is -1.27 (inactive).
With CGUCCAAGCAUAUAUGAAATT against Slfn8, the z-score is 1.36 (inactive).
Under GGAUGAGAAUGGCACCAGUTT against Prima1 stands -1.4 (inactive).
As for GGACCACAACACAAAUCUGTT against Fasl, the figure is 1.49 (inactive); as for GGAUAUCUUCAUAUUGGUGTT against Ces1f, 4 (active).
